Screening data from PubChem.
Hits are enriched below; roughly 18% of the tested compounds scored in any of these assays.
DT40 TDP1 CPT: growth inhibition of DT40 Tdp1-/-;hTDP1 cells with camptothecin (screen for TDP1 inhibitors); hit rate 12% among 420,000; AID 686979; chicken DT40 Tdp1-/-;hTDP1 cells + 20 nM CPT, ATP luminescence, 48 h; Potency, µM (highest dose often 46.2 µM), hits mostly inhibitors; further: nearly all actives have a fitted effect of over 55% in size
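Cell growth measured by CellTiter-Glo luminescence after a minimum 48 h, 37 C compound exposure with 20 nM CPT in Tdp1-knockout DT40 cells stably expressing hTDP1, seeded 400/well; qHTS titration format.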
DT40 TDP1 no CPT: qHTS for Inhibitors of human tyrosyl-DNA phosphodiesterase 1 (TDP1): qHTS in cells in absence of CPT | DT40 Tdp1-/- hTDP1 cells, no CPT, ATP luminescence, 48 h | Potency, µM (doses to about 46.2 µM), actives largely listed as inhibitors | hit rate 15% among 420,000; further: nearly all actives have a fitted effect of over 55% in size
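DT40 Tdp1-/-;hTDP1 cells, no CPT (DMSO vehicle only), 400 cells/well; compounds pin-transferred; ≥48 hr, 37 °C; CellTiter-Glo 30 min RT dark, luminescence read.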
TGFb inhibitor: blocks TGF-b signaling; HepG2 CAGA-GFP TGF-b/SMAD3 reporter, GFP fluorescence, 18 h; TGF-beta stimulated, 500 pg/mL final; AID 588855; hit rate 1.2% among 410,000; Potency, µM (highest dose often 46.1 µM), hits mostly inhibitors; further: nearly all actives have a fitted effect of over 65% in size
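Per well, imaged GFP fluorescence of HEPG2 CAGA-GFP cells gives the signal; cells get compound, then TGF-beta (500 pg/mL final), 18 h at 37 degrees C; %Activity versus -TGF-beta and +DMSO controls.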
HepG2 viability: kills HepG2 cells in TGF-b inhibitor counter-screen. HepG2 CAGA-GFP viability, ATP luminescence, 18 h. Potency, µM (top dose mostly 46.1 µM), hits mostly cytotoxic. hit rate 0.76% among 410,000
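CellTiter-Glo luminescence gave cytotoxicity after 18 hours at 37 degrees C. The cells were HepG2 CAGA-GFP in 1% FBS DMEM, stimulated with 500 pg/mL TGF-beta after compound addition. %Activity was normalised to no-cell wells (complete cell-killing) and DMSO (no toxicity), and curves were fitted and classified.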
TDP1 block: blocks human tyrosyl-DNA phosphodiesterase 1; Q9NUW8; recombinant TDP1, AlphaScreen DNA substrate cleavage; Potency, µM (doses to about 130 µM), hits mostly inhibitors; hit rate 0.28% among 350,000; AID 485290; further: nearly all actives have a fitted effect of over 40% in size
Target sequence (Q9NUW8 whole entry, looked up): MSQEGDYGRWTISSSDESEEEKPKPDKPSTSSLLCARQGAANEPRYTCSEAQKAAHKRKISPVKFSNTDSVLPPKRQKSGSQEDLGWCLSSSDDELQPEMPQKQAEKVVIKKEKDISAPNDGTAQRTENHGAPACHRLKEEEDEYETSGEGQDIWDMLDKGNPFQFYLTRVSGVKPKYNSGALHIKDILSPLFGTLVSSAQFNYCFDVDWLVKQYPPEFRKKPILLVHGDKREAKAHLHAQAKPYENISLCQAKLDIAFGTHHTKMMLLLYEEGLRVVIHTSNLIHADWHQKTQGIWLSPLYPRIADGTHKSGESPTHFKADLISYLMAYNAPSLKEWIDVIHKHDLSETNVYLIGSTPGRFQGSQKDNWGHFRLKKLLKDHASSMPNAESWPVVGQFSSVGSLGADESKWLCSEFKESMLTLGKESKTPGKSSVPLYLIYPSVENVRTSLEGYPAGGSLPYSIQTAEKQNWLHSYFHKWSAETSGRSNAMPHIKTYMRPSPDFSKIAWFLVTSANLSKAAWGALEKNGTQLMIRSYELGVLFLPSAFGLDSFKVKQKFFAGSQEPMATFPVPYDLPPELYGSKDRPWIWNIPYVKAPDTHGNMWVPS
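E. coli-derived human Tdp1, 1 nM final. Cpd preinc 15 min RT; substrate 15 nM final, 5 min RT; AS bead mix 10 ug/ml final, 10 min RT. Signal loss = tyrosine-FITC cleavage. No-enzyme wells = max signal.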
IL1B secr inh: inflammasome signaling inhibition, IL-1 beta readout; THP-1 LPS/ATP IL-1B secretion, AlphaLISA, 16 h; stronger effect = lower value; hit rate 4.7% among 360,000; activity change, % at 57.5 µM; AID 743279; in the data active means activity change below about -50%; inconclusive means mostly about -30% to -49%
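THP-1 cells pretreated 1 hr with compounds (up to 57.5 uM final), then stimulated with LPS (250 ng/mL final) plus ATP (1.25 mM final); secreted IL-1B measured by AlphaLISA after 16 hr, decreased signal indicating inhibition.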
Numbers stand for hits; n = inactive; u = inconclusive; x = no result shown. Unless noted, the call rests on the fitted dose curve; in most records, active means well fitted curve in the direction sought with a large enough effect; inconclusive means small, poorly fitted or top-dose-only effect, or another doubt; inactive means no such curve, though single readings can be large; an effect the other way counts as inactive or inconclusive.

SMILES	DT40 TDP1 CPT	DT40 TDP1 no CPT	TGFb inhibitor	HepG2 viability	TDP1 block	IL1B secr inh
Cc1ccc(NCC(=O)N=Nc2c(O)[nH]c3ccc([N+](=O)[O-])cc23)cc1	u	23µM	n	n	n	n
Cc1ccc(S(=O)(=O)N2CCC(C(=O)NCC3CCCCC3)CC2)cc1	n	n	n	n	n	n
CC1C/C(=C/c2ccco2)C(=O)/C(=C/c2ccco2)C1 (configuration not stated)	x	x	x	x	n	x
CSc1nc(-c2ccccc2)c2cc(Cl)ccc2n1	n	u	n	n	n	n
Cc1ccccc1CNc1nc(N(C)C)nc2c1cnn2C	n	u	n	n	n	x
COc1ccc(OCc2cc(=O)c3ccc4c(c3o2)C=CC(C)(C)O4)cc1OC	16µM	u	u	n	n	n
COc1c(C)cccc1C(=O)NC(=S)Nc1ccccc1N1CCCC1	u	n	n	n	n	n
COc1ccccc1NC(=O)c1sc2nc3n(c(=O)c2c1C)N=C(c1cccc(Br)c1)CS3	n	n	n	n	n	x
O=C(NCCc1ccc(F)cc1)c1cccc2c1C(=O)c1ccc(N3CCC(Cc4ccccc4)CC3)cc1S2(=O)=O	u	u	n	n	n	n
NC(COCc1ccccc1)c1csc(NC(=O)Nc2cccc(C(F)(F)F)c2)n1 (configuration not stated)	21µM	u	14µM	n	x	-55
OCc1ccc(-c2ccc(-c3ccc(CO)s3)o2)s1	x	x	x	x	n	x
CCCCOCCCNC(=O)C[C@@H]1C[C@@]2(C(=O)OC)CC(C)(C)CC=C2N(Cc2ccco2)C1=O	21µM	23µM	x	x	x	n
CCOc1ccc(NCc2cccn2-c2nnc(N3CCC(C(=O)NCCCN4C(C)CCCC4C)CC3)s2)cc1 (configuration not stated)	u	u	n	n	n	n
O=C(NNC(=O)C(c1ccccc1)c1ccccc1)c1ccccc1O	18µM	u	n	n	x	n
CN1C(=O)c2ccccc2CC12c1ccccc1C(=O)N2C (configuration not stated)	n	u	n	n	x	n
Cc1c(-c2ccc(Cl)cc2Cl)nc2ccccc2c1C(=O)NCCN1CCOCC1	n	n	n	n	n	n
Cc1cc(-c2ccc(S(=O)(=O)Nc3ccc(Cl)cc3C)cc2)on1	4.61µM	3.26µM	12.6µM	n	n	x
CC/C(=C\C(=O)c1ccncc1)Nc1ccc(Br)cc1	u	u	n	n	n	-67
O=C(c1cnn2c1NC(=C1CC1)C=C2C(F)F)N1CCc2ccccc21	11.2µM	11.2µM	n	n	x	x
O=C(N/N=C/c1cccc(O)c1)c1ccc(COc2ccccc2Br)cc1	u	u	n	n	n	-68
CC(=O)Nc1ccc(/C=C/c2ccccn2)cc1	n	n	n	n	x	x
COC(=O)C1=C(CN2CCN(C)CC2)NC(=O)NC1c1cc(C)ccc1C (configuration not stated)	n	n	n	n	n	n
O=C(Nc1cccc(Cl)c1)c1ccccc1	n	n	n	n	x	n
COc1cc2c(cc1OC)C(c1cccc([N+](=O)[O-])c1)N(C(=O)c1ccccc1C(=O)O)CC2 (configuration not stated)	n	n	n	n	n	-57.9
CCc1cccc(CC)c1NC(=O)CN1CC(C)SC1=NC1CCCCC1 (configuration not stated)	21µM	13µM	n	n	n	n
SMILES	DT40 TDP1 CPT	DT40 TDP1 no CPT	TGFb inhibitor	HepG2 viability	TDP1 block	IL1B secr inh
Cc1ccc(-c2nc3c4ccccc4n(Cc4cccc(Cl)c4)c(=O)n3n2)cc1	n	u	n	n	n	x
CCCCCCOc1ccccc1C(N)=O	u	16µM	x	x	n	x
CCOC(=O)c1cnc2ccc(C(=O)OC)cc2c1NCCc1ccc(OC)c(OC)c1	u	18.4µM	u	n	n	n
CC(C)C(=O)Nc1ccc(S(=O)(=O)N2CCC(c3nc4ccccc4[nH]3)CC2)cc1	u	21µM	n	n	n	n
CC1CCCN1c1ccnc2cc(Cl)ccc12 (configuration not stated)	29.1µM	16.4µM	n	n	x	n
COc1ccc(OC)c2sc(N(Cc3cccnc3)C(=O)c3ccco3)nc12	u	21µM	n	n	n	x
CCOc1ccc(/C=N/NC(=S)Nc2c(C)cccc2C)cc1	21µM	21µM	n	n	n	n
CNc1ncnc2c1ncn2[C@H]1CN(Cc2ccc(Cl)cc2)C[C@@H](CO)O1	u	n	n	n	x	n
CN(C)CCCCCCNc1cc(N2CCN(C)CC2)ncn1	n	n	n	n	x	x
COc1ccc(C(=O)N(Cc2ccccc2)Cc2cc3cc4c(cc3[nH]c2=O)OCCO4)cc1	11µM	11µM	n	n	n	n
S=c1nc(-c2ccccn2)c(-c2ccccn2)n[nH]1	u	u	n	n	x	n
CCC(C(=O)Nc1cc(-c2nc3cccnc3s2)ccc1C)c1ccccc1 (configuration not stated)	u	21µM	n	n	n	x
COc1ccc(-n2cc(-c3ccc(Cl)cc3)[nH]c2=S)cc1	n	n	n	n	n	n
COc1cn(-c2ccccc2)nc1C(=O)Nc1ccccc1	n	n	n	n	n	-55
COc1ccc(CNC(=O)CN(Cc2ccco2)C(=O)CNS(=O)(=O)c2ccc(F)cc2)cc1	n	n	n	n	x	n
Clc1ccc2c(NCCNC3CCCCC3)ccnc2c1	16.4µM	14.6µM	u	12.6µM	x	-95.4
CCN(CC)S(=O)(=O)c1cccc(NC(=O)CN2C(=O)NC3(CCOc4ccccc43)C2=O)c1 (configuration not stated)	16.4µM	u	n	n	n	n
O=C(N/N=C/c1ccc2c(c1)OCO2)c1cc(-c2ccccc2)nc2ccccc12	21µM	10µM	n	n	n	n
N#C/C(=C\c1c(Oc2ccc(Cl)cc2)nc2ccccn2c1=O)C(=O)NC1CCS(=O)(=O)C1 (configuration not stated)	n	u	n	n	n	-100
O=C(CS(=O)(=O)c1ccccc1)Nc1nc(-c2ccccc2)cs1	u	u	n	n	n	n
COC(=O)N1[C@H](C)C=C[C@]1(Cc1ccccc1)C(=O)NCc1ccc(N(C)C)cc1	x	x	x	x	n	x
CCN(CC)C(=O)CSc1nnc2[nH]c(=O)cc(C)n12	n	n	n	n	n	x
CN(C)c1ccc(/C=N/Nc2nncc3ccccc23)cc1	u	13µM	n	n	x	n
O=C(Cc1cccs1)N1CCN(c2cccc(Cl)c2)CC1	n	n	n	n	n	n
O=C(Nc1nnc(S(=O)(=O)N2CCCC2)s1)c1ccccc1F	n	u	n	n	n	-58.9
Cc1[nH]c2ccccc2c1C(=O)C(C)Sc1nc2ccccc2c(=O)n1Cc1cccnc1 (configuration not stated)	7.94µM	11.2µM	n	n	x	x
C/C(=N\Nc1cc(N2CCCCC2)nc(C)n1)c1ccc(Br)cc1	13µM	5.8µM	10µM	16µM	n	-51
